Entries with a potency or affinity are not part of this list. Active and inactive are the calls of the source.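 The calls were made as follows: active = falling luciferase signal whose fitted half-maximal concentration is at most twice the top tested dose; inconclusive = flat inhibition between 30 and 70% or a poor curve fit; inactive = the rest.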
Test: off-target signal loss in HeLa-CEM21 co-culture – HeLa F-luc CTL cells, cherry-picked, counter-screen for HIV-1 Env fusion inhibitor project, dose response (AID 652040);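 also: more negative values mean stronger loss of luciferase signal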
Conditions: HeLa-F-luc CTL cells with CEM21, firefly luciferase counterscreen; series mostly up to 35 µM
With COc1ccc(-c2nn(C)c(=O)c3ccccc23)cc1NC(=O)Cn1nc(C)c2ccccc2c1=O the outcome was “inactive”. For Cc1ccccc1-n1c(=O)c2ccccc2n2cnnc12, the outcome was “inactive”. With COC(=O)C1CCN(C(=O)COC(=O)c2cc(S(=O)(=O)N3CCOCC3)ccc2C)CC1 the outcome was “inactive”. For O=C(Nc1cc2c3c(c1)CC(=O)N3CCC2)c1ccc(Cl)cc1, the outcome was “inactive”. For O=C(CCNC(=O)c1ccc(Br)cc1)NNC(=O)COc1ccccc1F, the outcome was “inactive”. In the case of C#CCn1c(=O)c2c(ncn2C)n(C)c1=O, the outcome is reported as “inactive”. In the case of Cc1cc(C(=O)NC2CCCc3c2cnn3-c2ccc(C(C)(C)C)cc2)nn1C (stereo not given), the outcome is reported as “inactive”. For Cc1ccccc1S(=O)(=O)NC(=O)C1(C)CCN1C(=O)CCc1ccc(Cl)cc1Cl (stereo not given), the outcome was “inactive”. For CN(C(=O)c1cccc(NC(=O)Cc2cccc(NC(=O)C3CCCN(C(=O)C4CCC4)C3)c2)c1)C1CCC1 (stereo not given), the outcome was “inactive”. With CCc1cc2c(NCc3ccco3)ncnc2s1 the outcome was “inactive”. With Cn1cc(S(=O)(=O)N2CCOCC2)cc1C(=O)Nc1cccc(Cl)c1 the outcome was “inactive”. For CSc1ccc(CN(C)C(=O)c2cccc(S(=O)(=O)N3CCN(Cc4ccccc4)CC3)c2)cc1, the outcome was “inactive”. In the case of Nc1nc2c(ncn2[C@@H]2O[C@H](C(=O)NCC(c3ccccc3)c3ccccc3)[C@@H](O)[C@H]2O)c(=O)[nH]1, the outcome is reported as “inactive”. With CC(C)CN(C(=O)c1ccc(S(=O)(=O)N2CCCCC2)cc1)C1CCS(=O)(=O)C1 (stereo not given) the outcome was “inactive”. For c1ccc2c(c1)CCN(c1ncnc3c1[nH]c1ccccc13)C2, the outcome was “inactive”. For O=C(Nc1ccc(Cl)cc1)C1CCCN(C2=NS(=O)(=O)c3ccccc32)C1 (stereo not given), the outcome was “inactive”. With CCOC(=O)C1CCCN(Cc2nc(N)nc(Nc3ccc(OC)cc3)n2)C1 (stereo not given) the outcome was “inactive”. For COc1ccc2[nH]c3c(N4CCC(O)(c5cccc(C(F)(F)F)c5)CC4)ncnc3c2c1, the outcome was “inactive”. For COC(=O)c1ccc(C(=O)NC2CCCc3c2cnn3-c2ccc(C)c(C)c2)cc1 (stereo not given), the outcome was “inactive”. In the case of O=C(Nc1cccn(Cc2c(Cl)cccc2Cl)c1=O)c1ccc(Cl)cc1, the outcome is reported as “inactive”. With COCc1[nH]nc2c1C(c1ccc(F)cc1)N(Cc1ccccc1)C2=O (stereo not given) the outcome was “inactive”. In the case of COc1ccc(S(=O)(=O)N2CCCCC2)cc1NC(=O)CCCOc1ccc(C)cc1, the outcome is reported as “inactive”. For COC(=O)c1ccc(NC(=O)c2ccc(CN3CCOCC3)cc2)cc1, the outcome was “inactive”. For CCCc1cc(=O)n2[nH]cc(-c3ccc(Cl)cc3)c2n1, the outcome was “inactive”. With Cc1ccc(-n2nnnc2-c2cnn(-c3ccc(F)cc3)c2C(F)(F)F)cc1 the outcome was “inactive”. For O=C(COC(=O)c1ncc(Cl)c(Cl)c1Cl)NCc1cccs1, the outcome was “inactive”. For Cc1ccc(-n2nnnc2SCn2nnc3ccccc3c2=O)c(C)c1, the outcome was “inactive”. For Cc1ccc(NC(=O)c2ccc(OCC3CCCO3)cc2)cc1Cl (stereo not given), the outcome was “inactive”. In the case of COc1ccccc1Oc1ccc(S(=O)(=O)NCc2ccccn2)cc1, the outcome is reported as “inactive”. For Oc1ccc(C=NNc2ccccn2)c(O)c1, the outcome was “inactive”. In the case of COc1ccc(-c2cc(C(=O)NNC(=S)NC(=O)c3c(-c4ccccc4)noc3C)[nH]n2)cc1, the outcome is reported as “inactive”. With CC(C)OCCCNc1ncnc2c1[nH]c1ccccc12 the outcome was “inactive”. For O=C(NCCCN1CCc2ccccc2C1)Nc1ccc(Cl)cc1, the outcome was “inactive”. With CC1CCCN(C(=O)c2ccc(S(=O)(=O)N3CCC(c4nc5ccccc5s4)CC3)cc2)C1 (stereo not given) the outcome was “inactive”. For O=S(=O)(NC1CC1)c1ccc(S(=O)(=O)N2CCCc3ccccc32)cc1, the outcome was “inactive”. For O=C(OCCOc1cccc(Cl)c1)c1cc(S(=O)(=O)N2CCCCC2)ccc1N1CCOCC1, the outcome was “inactive”. In the case of c1ccc(CSc2nnc([C@@H]3CCCN3)o2)cc1, the outcome is reported as “inactive”. For CC1CCC(C(C)C)C(OC(=O)Cn2c(-c3ccccc3)[n+](C)c3ccccc32)C1 (stereo not given), the outcome was “inactive”. In the case of COc1ccc(/C=C/c2cc(-c3ccc(C)cc3)o[n+]2C)cc1, the outcome is reported as “inactive”. With CS(=O)(=O)N1CCN(c2ccccc2NC(=O)C(c2ccccc2)c2ccccc2)CC1 the outcome was “inactive”.
